Source: PubChem BioAssay (NCATS)
Inconclusive results are not listed. Activity calls are given as the source filed them. Calls come from the whole dose curve; as a rule, active = well fitted curve in the direction sought with a large enough effect; inconclusive = small, poorly fitted or top-dose-only effect, or another doubt; inactive = no such curve, though single readings can be large; an effect the other way counts as inactive or inconclusive.

Assays:
[1] = system: MCC-13; assay: qHTS assay to identify novel small-molecules to repurpose for Merkel cell carcinoma treatment (AID 1296009); conditions: MCC and control cell lines, CellTiter-Glo viability, 72 h; series mostly up to 46 µM; note: nearly all actives have a fitted effect of over 60% in size
Outline: (§1)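 CellTiter-Glo luminescence after 72 hr compound exposure at 37 degree celsius gave cell viability. Libraries NPC and MIPE were run as 8- and 11-point dose responses; RLUs normalized to DMSO (negative) and no-cell (cytotoxicity) controls.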

[2] = system: MCC-26; assay: as above; conditions: MCC and control cell lines, CellTiter-Glo viability, 72 h; series mostly up to 46 µM
Outline: as §1

[3] = system: MKL-1; assay: as above; conditions: MCC and control cell lines, CellTiter-Glo viability, 72 h; series mostly up to 46 µM
Outline: as §1

[4] = system: MKL-2; assay: as above; conditions: MCC and control cell lines, CellTiter-Glo viability, 72 h; series mostly up to 46 µM
Outline: as §1

[5] = system: UISO; assay: as above; conditions: MCC and control cell lines, CellTiter-Glo viability, 72 h; series mostly up to 46 µM
Outline: as §1

[6] = system: C33A; assay: Primary qHTS to identify gynecologic anti-cancer compounds using libraries of approved drugs and bioactive compounds (AID 1345084); conditions: Gynecologic cancer cell panel viability, ATPlite luminescence, 48 h; series mostly up to 57.5 µM; note: nearly all actives have a fitted effect of over 55% in size; note: potency is the fitted concentration of half-maximal effect
Outline: (§2)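 ATP-based viability (ATPlite), 1,000 cells/well, 16 h pre-incubation, 48 h compound at 37 C, 5% CO2, 15 min RT before read.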

[7] = system: CASKI; assay: as above; conditions: Gynecologic cancer cell panel viability, ATPlite luminescence, 48 h; series mostly up to 57.5 µM
Outline: as §2

[8] = system: Es-2; assay: as above; conditions: Gynecologic cancer cell panel viability, ATPlite luminescence, 48 h; series mostly up to 57.5 µM
Outline: as §2

[9] = system: HeLa; assay: as above; conditions: Gynecologic cancer cell panel viability, ATPlite luminescence, 48 h; series mostly up to 57.5 µM
Outline: as §2

[10] = system: Hek293T; assay: as above; conditions: Gynecologic cancer cell panel viability, ATPlite luminescence, 48 h, control line for the selectivity index; series mostly up to 57.5 µM
Outline: as §2

[11] = system: JEG-3; assay: as above; conditions: Gynecologic cancer cell panel viability, ATPlite luminescence, 48 h; series mostly up to 57.5 µM
Outline: as §2

[12] = system: PA-1; assay: as above; conditions: Gynecologic cancer cell panel viability, ATPlite luminescence, 48 h; series mostly up to 57.5 µM
Outline: as §2

[13] = system: SKOV3; assay: as above; conditions: Gynecologic cancer cell panel viability, ATPlite luminescence, 48 h; series mostly up to 57.5 µM
Outline: as §2

[14] = system: Tov-21-G; assay: as above; conditions: Gynecologic cancer cell panel viability, ATPlite luminescence, 48 h; series mostly up to 57.5 µM
Outline: as §2

[15] = system: Tov112D; assay: as above; conditions: Gynecologic cancer cell panel viability, ATPlite luminescence, 48 h; series mostly up to 57.5 µM
Outline: as §2

[16] = Drug repurposing screens with cells derived from glioblastoma tumor samples (AID 1345199); conditions: GBM patient neurospheres viability, ATP luminescence, 48 h; note: nearly all actives have a fitted effect of over 40% in size; note: potency is the fitted concentration of half-maximal effect
Outline: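 Primary testing used CD133+ neurospheres from four GBM patients, seven concentrations, 48 h exposure and ATP-based viability; confirmation added three slower-growing patient lines.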

[17] = system: WaGa; assay: qHTS assay to identify novel small-molecules to repurpose for Merkel cell carcinoma treatment (AID 1296009); conditions: MCC and control cell lines, CellTiter-Glo viability, 72 h; series mostly up to 46 µM; note: nearly all actives have a fitted effect of over 60% in size
Outline: as §1

[18] = system: OV90; assay: Primary qHTS to identify gynecologic anti-cancer compounds using libraries of approved drugs and bioactive compounds (AID 1345084); conditions: Gynecologic cancer cell panel viability, ATPlite luminescence, 48 h; series mostly up to 57.5 µM; note: nearly all actives have a fitted effect of over 55% in size; note: potency is the fitted concentration of half-maximal effect
Outline: as §2

[19] = system: CAOV3; assay: as above; conditions: Gynecologic cancer cell panel viability, ATPlite luminescence, 48 h; series mostly up to 57.5 µM
Outline: as §2

[20] = at 91.6 µM (top of the series), tumour line B
[21] = at 45.9 µM (top of the series), tumour line B
[22] = at 45.9 µM (top of the series), tumour line D
[23] = at 21.2 µM (top of the series), tumour line B
[24] = at 21.2 µM (top of the series), tumour line D
[25] = at 108 µM (top of the series), tumour line B
[26] = at 108 µM (top of the series), tumour line D
% is set by controls: 0 for no effect and ±100 for the full control effect.

CC(C)=CCN1CC[C@@]2(C)c3cc(O)ccc3C[C@@H]1[C@@H]2C
active: Potency [8] 28.2 µM | Potency ([16]; tumour line A) 25.1 µM
inactive: Potency [1] | Potency [2] | Potency [3] | Potency [4] | Potency [5] | Potency [6] | Potency [7] | Potency [9] | Potency [10] | Potency [11] | Potency [12] | Potency [13] | Potency [14] | Potency [15] | activity, negative = cell killing [16, 20] -12.8%

CN1[C@@H]2CC[C@H]1CC(OC(=O)c1cc(Cl)cc(Cl)c1)C2 (stereo partly drawn)
inactive: Potency [1] | Potency [2] | Potency [3] | Potency [4] | Potency [5] | Potency [17] | Potency [6] | Potency [7] | Potency [8] | Potency [9] | Potency [11] | Potency [13] | Potency [14] | Potency [15]

Clc1ccc(C(OCCN2CCCCC2)c2ccccc2)cc1 (stereo not drawn)
active: Potency ([16]; tumour line A) 3.55 µM | Potency ([16]; tumour line B) 10 µM | Potency ([16]; tumour line D) 7.08 µM
inactive: Potency [1] | Potency [2] | Potency [3] | Potency [4] | Potency [6] | Potency [7] | Potency [8] | Potency [9] | Potency [10] | Potency [11] | Potency [14] | Potency [15]

CC(C(O)c1ccccc1)N(C)C/C=C/c1ccccc1 (stereo not drawn)
inactive: Potency [1] | Potency [2] | Potency [3] | Potency [4] | Potency [5] | Potency [17] | Potency [6] | Potency [7] | Potency [8] | Potency [9] | Potency [10] | Potency [11] | Potency [12] | Potency [13] | Potency [14] | Potency [15]

Cc1cccc(Cc2cnc[nH]2)c1C
inactive: Potency [1] | Potency [2] | Potency [3] | Potency [4] | Potency [17] | Potency [6] | Potency [7] | Potency [8] | Potency [9] | Potency [10] | Potency [11] | Potency [18] | Potency [12] | Potency [13] | Potency [14] | Potency [15] | activity, negative = cell killing [16, 21] -15.8% | activity, negative = cell killing [16, 22] -4.57%
active: Potency ([16]; tumour line A) 35.5 µM

CN(C)C(=O)Oc1cc(OC(=O)N(C)C)cc(C(O)CNC(C)(C)C)c1 (stereo not drawn)
inactive: Potency [1] | Potency [2] | Potency [3] | Potency [4] | Potency [5] | Potency [17] | Potency [6] | Potency [7] | Potency [8] | Potency [9] | Potency [10] | Potency [11] | Potency [18] | Potency [12] | Potency [13] | Potency [14] | Potency [15] | activity, negative = cell killing [16, 23] -7.15% | activity, negative = cell killing [16, 24] -0.819% | activity, negative = cell killing ([16]; at 21.3 µM (top of the series), tumour line A) -13.9%

CCCN(CCC)CCc1c[nH]c2ccccc12
inactive: Potency [1] | Potency [2] | Potency [3] | Potency [4] | Potency [17] | Potency [6] | Potency [7] | Potency [8] | Potency [9] | Potency [10] | Potency [11] | Potency [14] | Potency [15] | activity, negative = cell killing [16, 20] -11.3% | activity, negative = cell killing ([16]; at 91.6 µM (top of the series), tumour line D) -14%
active: Potency ([16]; tumour line A) 25.1 µM

CCc1cc(OC)c(C[C@H](C)N)cc1OC
inactive: Potency [1] | Potency [2] | Potency [3] | Potency [4] | Potency [17] | Potency [6] | Potency [19] | Potency [7] | Potency [8] | Potency [9] | Potency [10] | Potency [11] | Potency [12] | Potency [13] | Potency [14] | Potency [15] | activity, negative = cell killing [16, 25] -24.5% | activity, negative = cell killing [16, 26] -14.6%
active: Potency ([16]; tumour line A) 31.6 µM

CCC(=O)O[C@H]1CC[C@H]2[C@@H]3CCC4=CC(=O)CC[C@]4(C)[C@H]3CC[C@]12C
inactive: Potency [1] | Potency [2] | Potency [3] | Potency [4] | Potency [5] | Potency [6] | Potency [7] | Potency [8] | Potency [10] | Potency [11] | Potency [13] | Potency [14] | Potency [15] | activity, negative = cell killing [16, 23] -4.44% | activity, negative = cell killing [16, 24] -24.6%
active: Potency [9] 3.55 µM | Potency [12] 15.8 µM | Potency ([16]; tumour line A) 14.1 µM

C[C@H](CN1CCOCC1)C(C(=O)N1CCCC1)(c1ccccc1)c1ccccc1
active: Potency ([16]; tumour line A) 35.5 µM
inactive: Potency [1] | Potency [2] | Potency [3] | Potency [4] | Potency [6] | Potency [19] | Potency [7] | Potency [8] | Potency [9] | Potency [10] | Potency [11] | Potency [12] | Potency [13] | Potency [14] | Potency [15] | activity, negative = cell killing [16, 25] -15.2% | activity, negative = cell killing [16, 26] -29.8%

C[C@H](N)[C@H](O)c1ccc(O)c(O)c1
inactive: Potency [1] | Potency [2] | Potency [3] | Potency [5] | Potency [17] | Potency [6] | Potency [7] | Potency [11] | activity, negative = cell killing [16, 21] -8.55% | activity, negative = cell killing [16, 22] -15.2%
active: Potency [13] 25.1 µM

CCC1(c2ccccc2)CCC(=O)NC1=O (stereo not drawn)
inactive: Potency [1] | Potency [2] | Potency [3] | Potency [4] | Potency [5] | Potency [17] | Potency [6] | Potency [7] | Potency [8] | Potency [9] | Potency [10] | Potency [11] | Potency [18] | Potency [12] | Potency [13] | Potency [14] | Potency [15] | activity, negative = cell killing [16, 21] -10.4% | activity, negative = cell killing [16, 22] -10.3% | activity, negative = cell killing ([16]; at 46 µM (top of the series), tumour line A) -28.9%
